From PMC8668186, “Molecular architecture of the human tRNA ligase complex” (eLife, 2021) come the findings set out here.

One experiment has as its target DDX1 (UniProt Q92499). Kind of experiment: cross-linking mass spectrometry. The following applies: DSS, purified complex.
A further experiment has as its target RTCB (UniProt Q9Y3I0). Kind of experiment: cross-linking mass spectrometry. To be noted: DSS, purified complex.

Sequence of FAM98B (Q52LJ0 whole entry): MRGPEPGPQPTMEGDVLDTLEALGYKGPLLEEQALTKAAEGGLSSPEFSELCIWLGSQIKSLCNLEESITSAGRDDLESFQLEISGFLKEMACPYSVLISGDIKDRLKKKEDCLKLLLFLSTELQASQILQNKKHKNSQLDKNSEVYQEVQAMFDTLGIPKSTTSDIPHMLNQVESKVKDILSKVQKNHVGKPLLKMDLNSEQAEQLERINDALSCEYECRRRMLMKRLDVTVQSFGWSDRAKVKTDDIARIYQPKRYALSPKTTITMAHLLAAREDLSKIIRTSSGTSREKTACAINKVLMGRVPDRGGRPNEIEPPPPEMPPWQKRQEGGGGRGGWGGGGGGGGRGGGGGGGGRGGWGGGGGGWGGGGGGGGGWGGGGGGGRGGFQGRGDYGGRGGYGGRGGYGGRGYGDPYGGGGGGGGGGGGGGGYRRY
Sequence of DDX1 (Q92499 whole entry): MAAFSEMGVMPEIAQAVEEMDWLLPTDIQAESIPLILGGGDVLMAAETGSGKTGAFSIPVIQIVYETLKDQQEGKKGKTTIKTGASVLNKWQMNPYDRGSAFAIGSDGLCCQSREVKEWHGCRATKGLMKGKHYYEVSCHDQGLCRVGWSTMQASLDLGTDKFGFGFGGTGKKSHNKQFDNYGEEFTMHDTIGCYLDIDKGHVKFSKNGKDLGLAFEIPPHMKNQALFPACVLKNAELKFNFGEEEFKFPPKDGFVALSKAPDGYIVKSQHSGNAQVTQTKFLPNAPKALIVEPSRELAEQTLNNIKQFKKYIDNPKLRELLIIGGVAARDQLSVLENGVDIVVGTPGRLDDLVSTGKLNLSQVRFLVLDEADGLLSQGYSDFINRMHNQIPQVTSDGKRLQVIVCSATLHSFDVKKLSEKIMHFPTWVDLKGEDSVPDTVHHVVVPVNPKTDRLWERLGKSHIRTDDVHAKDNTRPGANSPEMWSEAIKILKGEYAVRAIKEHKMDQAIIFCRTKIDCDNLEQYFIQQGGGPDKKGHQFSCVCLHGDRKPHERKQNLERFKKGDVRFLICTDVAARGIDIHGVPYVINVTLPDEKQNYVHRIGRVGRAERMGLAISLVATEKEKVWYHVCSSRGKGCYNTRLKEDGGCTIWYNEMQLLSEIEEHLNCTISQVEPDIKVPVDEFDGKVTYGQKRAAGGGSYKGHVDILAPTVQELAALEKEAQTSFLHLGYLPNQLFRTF
Sequence of RTCB (Q9Y3I0 whole entry): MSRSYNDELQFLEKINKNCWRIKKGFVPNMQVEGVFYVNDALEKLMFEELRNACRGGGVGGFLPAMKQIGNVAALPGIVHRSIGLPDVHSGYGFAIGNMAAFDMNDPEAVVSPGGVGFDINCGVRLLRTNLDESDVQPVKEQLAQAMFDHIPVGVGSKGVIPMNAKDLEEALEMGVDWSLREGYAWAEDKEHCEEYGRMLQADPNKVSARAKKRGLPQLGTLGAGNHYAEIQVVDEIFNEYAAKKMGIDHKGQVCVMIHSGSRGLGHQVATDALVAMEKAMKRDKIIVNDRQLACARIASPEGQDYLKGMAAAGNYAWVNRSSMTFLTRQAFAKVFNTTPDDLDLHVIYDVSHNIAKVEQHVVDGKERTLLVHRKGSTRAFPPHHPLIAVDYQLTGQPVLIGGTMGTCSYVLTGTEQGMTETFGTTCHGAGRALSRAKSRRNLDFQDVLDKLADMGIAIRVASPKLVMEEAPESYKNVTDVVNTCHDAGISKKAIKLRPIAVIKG

As to FAM98B, Q52LJ0, the cross-linked residues result with DDX1 is “K245 - K693”; with RTCB, “K280 - K245”.
